Out of some 77,000 compounds screened, about 4,600 (6%) were called active. About 1% were inconclusive and are not listed. What follows is part of a selection rich in actives, with near analogues and random picks from the rest. Unmarked numbers belong to inactive results.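 Rule for the calls: active = mean inhibition above about 93%, with at least 55% of replicates each passing it (limit read from the data, passing the limit was not always enough); inconclusive = only one of those two conditions holds; inactive = neither condition holds.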
Assay: growth inhibition of T. cruzi in host fibroblasts – cell-based, beta-gal Tulahuen parasites, NIH3T3 host, luminescence, primary screen (AID 624255)
Details: T. cruzi beta-gal in NIH3T3, GalScreen luminescence, 90 h; at 8.34 µM; stronger effect = higher value

| Compound | inhibition |
| --- | --- |
| C[C@@H]1CCCCO[C@@H](CN(C)CC2CC2)[C@@H](C)CN([C@H](C)CO)C(=O)c2cc(NC(=O)C3CCCCC3)ccc2O1 | 89% |
| C[C@H](CO)N1C[C@H](C)[C@H](CN(C)C(=O)C2CC2)Oc2ncc(C#Cc3ccccc3)cc2C1=O | 60.3% |
| CC(=O)NC[C@@H]1[C@@H](c2ccc(-c3ccccc3F)cc2)[C@@H](CO)N1C(=O)C1CC1 | 108% (active) |
| CO[C@@H]1CC[C@@H]2CCOc3ccc(C#N)cc3C(=O)N(C)C[C@H](c3ccccc3)CC(=O)N(C)C[C@H]1O2 | 5.08% |
| CN1C(=O)c2cc(NS(=O)(=O)c3ccc(F)cc3)ccc2OC[C@@H]2O[C@@H](CC(=O)O)CC[C@H]21 | 20.4% |
| C[C@H](CO)N1C[C@H](C)[C@H](CN(C)Cc2ccccc2)OCCCC[C@H](C)Oc2ccc(NC(=O)c3ccccc3)cc2C1=O | 71.5% |
| C[C@H](O)C#Cc1ccc2c(c1)O[C@@H](CN(C)Cc1cccnc1)[C@H](C)CN([C@H](C)CO)S2(=O)=O | 46.1% |
| C[C@H]1CN([C@@H](C)CO)C(=O)c2cccc(NS(=O)(=O)c3cn(C)cn3)c2O[C@@H]1CN(C)CC1CCCCC1 | 96.2% (active) |
| C[C@@H]1CN([C@H](C)CO)C(=O)c2cc(NC(=O)Nc3ccccc3)ccc2O[C@H]1CN(C)Cc1ccc(Cl)c(Cl)c1 | -217% |
| C[C@@H]1CCCCO[C@@H](CN(C)C(=O)Nc2cccc3ccccc23)[C@@H](C)CN([C@H](C)CO)C(=O)c2cc(NS(C)(=O)=O)ccc2O1 | -3.68% |
| O=S(=O)(c1ccccc1)N1CCCCN2[C@@H](CO)[C@H](c3ccc(C#Cc4cccnc4)cc3)[C@@H]2C1 | 90.8% |
| Cc1cccc(S(=O)(=O)N2CC[C@@H]3[C@H]2c2cc(C#Cc4ccccc4F)ccc2N[C@@H]3CO)c1 | 62.9% |
| O=S(=O)(NC[C@H]1[C@@H](c2ccccc2)[C@@H](CO)N1CC1CC1)c1ccccc1 | 10.3% |
| CCS(=O)(=O)Nc1ccc2c(c1)C(=O)N(C)[C@H]1CC[C@H](CC(=O)Nc3ccccc3)O[C@@H]1CO2 | 49.6% |
| COCC(=O)N1CCCCN2[C@H](CO)[C@@H](c3ccc(-c4ccc(OC)cc4)cc3)[C@@H]2C1 | 4.91% |
| CCCNC(=O)C[C@@H]1CC[C@@H]2[C@H](COc3ccc(NC(=O)c4cc(F)cc(F)c4)cc3C(=O)N2C)O1 | -19.9% |
| C[C@@H]1CCCCO[C@@H](CN(C)Cc2ccc(C(=O)O)cc2)[C@@H](C)CN([C@@H](C)CO)C(=O)c2cc(NC(=O)Nc3ccc(C(F)(F)F)cc3)ccc2O1 | 14.7% |
| CC(C)NC(=O)N1[C@H](C#N)[C@H](c2ccc(C#CC3CCCCC3)cc2)[C@H]1CO | 107% (active) |
| O=C(Nc1ccccc1)N1CCCCN2[C@H](CO)[C@@H](c3ccc(-c4ccccc4F)cc3)[C@H]2C1 | 45.9% |
| C[C@H]1CN([C@@H](C)CO)S(=O)(=O)c2ccc(C3=CCCC3)cc2O[C@@H]1CN(C)Cc1ccccc1 | 99.6% (active) |
| C[C@H](O)C#Cc1ccc2c(c1)O[C@@H](CN(C)Cc1cncnc1)[C@H](C)CN([C@H](C)CO)S2(=O)=O | -5.8% |

| Compound | inhibition |
| --- | --- |
| C[C@@H]1CN([C@@H](C)CO)C(=O)c2cc(-c3cncnc3)cnc2O[C@H]1CN(C)C(=O)c1cccc(F)c1 | 0.0585% |
| C[C@@H]1CCCCO[C@H](CN(C)S(=O)(=O)c2ccc(Cl)cc2)[C@H](C)CN([C@@H](C)CO)C(=O)c2cc(NS(=O)(=O)c3cccs3)ccc2O1 | 110% (active) |
| CCC(=O)N(C)C[C@H]1Oc2cc(C#CC3CC3)ccc2S(=O)(=O)N([C@H](C)CO)C[C@H]1C | -39.9% |
| CCCC(=O)Nc1ccc2c(c1)C(=O)N(C)C[C@@H](OC)[C@H](C)CN(C(C)=O)[C@H](C)CO2 | -1.03% |
| C[C@@H]1CCCCO[C@H](CN(C)C(=O)NC2CCCCC2)[C@H](C)CN([C@H](C)CO)C(=O)c2cc(NC(=O)Nc3ccc(F)cc3)ccc2O1 | 110% (active) |
| O=C(C1CC1)N1CCCCN2[C@H](C1)[C@@H](c1ccc(-c3cccc(F)c3)cc1)[C@@H]2CO | 32.6% |
| CCC(=O)N(C)C[C@H]1[C@H](c2ccc(-c3ccccc3F)cc2)[C@@H](CO)N1C(C)=O | 8.38% |
| C[C@@H]1CN([C@H](C)CO)C(=O)Cc2cc(NC(=O)Cc3ccccc3)ccc2O[C@H]1CN(C)Cc1ccc(Oc2ccccc2)cc1 | 99.8% (active) |
| C[C@H]1CN([C@@H](C)CO)C(=O)c2cc(-c3cccc(F)c3)cnc2O[C@@H]1CN(C)S(C)(=O)=O | 36.8% |
| CCN(C[C@H]1[C@H](c2ccccc2)[C@H](CO)N1C(=O)C1CC1)C(=O)NC1CCCC1 | 96.5% (active) |
| COc1cccc(S(=O)(=O)Nc2ccc3c(c2)[C@@H]2C[C@@H](CC(=O)NCc4ccc(Cl)cc4)O[C@H](CO)[C@@H]2O3)c1 | 32.2% |
| CO[C@@H]1CN(C)C(=O)c2cc(NS(=O)(=O)c3cn(C)cn3)ccc2OC[C@@H](C)NC[C@H]1C | -12.5% |
| N#Cc1cccc(-c2ccc3c(c2)[C@H]2[C@H](CCN2S(=O)(=O)c2ccc(F)cc2)[C@@H](CO)N3)c1 | 19.2% |
| C[C@H](O)C#Cc1ccc([C@H]2[C@H](CO)N3CCCCN(C(=O)c4ccc(F)cc4)C[C@@H]23)cc1 | 66.2% |
| CCC(=O)Nc1ccc2c(c1)C(=O)N(C)[C@@H]1CC[C@@H](CC(=O)NCc3ccccc3Cl)O[C@H]1CO2 | 5.11% |
| COc1ccc(S(=O)(=O)Nc2ccc3c(c2)CC(=O)N([C@@H](C)CO)C[C@H](C)[C@@H](CN(C)Cc2ccc(C(=O)O)cc2)O3)cc1 | -13.7% |
| CCCN1[C@H](C(=O)NCC)[C@@H](CO)[C@@H]2Cn3c(ccc(C4=CCCC4)c3=O)[C@@H]21 | 32% |
| O=C(Nc1ccccc1F)N1CCCCN2[C@H](CO)[C@@H](c3ccc(-c4cccnc4)cc3)[C@H]2C1 | 104% (active) |
| CCCC#Cc1ccc([C@@H]2[C@H](CO)N3CCCCN(S(=O)(=O)c4ccccc4F)C[C@@H]23)cc1 | 37.8% |
| Cc1ccccc1-c1ccc([C@H]2[C@H]3CN(S(=O)(=O)c4ccc(F)cc4)CCCCN3[C@H]2CO)cc1 | 111% (active) |
| Cc1ccc(S(=O)(=O)N2C[C@H](O)COC[C@@H]3O[C@@H](CC(=O)NCC4CCCCC4)CC[C@H]32)cc1 | 5.15% |

| Compound | inhibition |
| --- | --- |
| COc1cccc(C#Cc2cnc3c(c2)C(=O)N([C@@H](C)CO)C[C@H](C)[C@@H](CN(C)C(=O)C2CCC2)O3)c1 | 84.3% |
| O=C(CN1CCOCC1)N1CCCCN2[C@H](CO)[C@H](c3ccc(-c4ccccc4)cc3)[C@@H]2C1 | 102% (active) |
| COc1ccc(CN(C)C[C@H]2Oc3ccc(NS(=O)(=O)c4ccc(Cl)cc4)cc3CC(=O)N([C@@H](C)CO)C[C@H]2C)cc1 | 96.7% (active) |
| CCNC(=O)C[C@H]1CC[C@@H]2[C@H](COC[C@H](O)CN2S(=O)(=O)c2ccc(Oc3ccccc3)cc2)O1 | 2.89% |
| COc1ccc(NC(=O)Nc2ccc3c(c2)C(=O)N([C@H](C)CO)C[C@@H](C)[C@@H](CN(C)C(=O)NC(C)C)OCCCC[C@H](C)O3)cc1 | 38.7% |
| O=C(C[C@H]1C=C[C@H](NC(=O)NC2CCCCC2)[C@H](CO)O1)NCc1ccccc1 | -29.6% |
| COc1cccc(-c2cnc3c(c2)C(=O)N([C@H](C)CO)C[C@H](C)[C@H](CN(C)S(=O)(=O)c2cccc(F)c2)O3)c1 | 62.3% |
| C[C@@H](NC(=O)C[C@@H]1CC[C@@H](NC(=O)C2CCOCC2)[C@@H](CO)O1)c1ccccc1 | 9.21% |
| O=C(Cc1ccccn1)N[C@H]1CC[C@@H](CC(=O)N2CCCCC2)O[C@@H]1CO | -26% |
| O=C(C1CCC1)N1CCCCN2[C@H](C1)[C@@H](c1ccc(C#CC3CCCC3)cc1)[C@@H]2CO | 86.9% |
| CC(C)NC(=O)N(C)C[C@H]1OCCCC[C@@H](C)Oc2ccc(NC(=O)Nc3cccc4ccccc34)cc2C(=O)N([C@H](C)CO)C[C@@H]1C | 33.3% |
| COc1ccc(CN(C)C[C@H]2Oc3ccc(NC(=O)Cc4ccccc4)cc3CC(=O)N([C@@H](C)CO)C[C@@H]2C)cc1 | 74% |
| Cc1ccc(S(=O)(=O)Nc2ccc3c(c2)C(=O)N([C@H](C)CO)C[C@@H](C)[C@@H](CN(C)S(C)(=O)=O)OCCCC[C@@H](C)O3)cc1 | 29.2% |
| O=C(Nc1ccc(-c2ccccc2)cc1)[C@@H]1[C@@H](CO)[C@@H]2Cn3c(cccc3=O)[C@H]1N2Cc1ccncc1 | 10.3% |
| CO[C@@H]1CN(C)C(=O)c2ccc(NC(=O)Nc3c(C)noc3C)cc2OC[C@H](C)N(CC2CC2)C[C@H]1C | 91.1% |
| O=C(C[C@H]1C[C@H]2c3cc(NC(=O)Cc4ccncc4)ccc3O[C@H]2[C@@H](CO)O1)NCc1cccc(F)c1 | -15.1% |
| COc1ccc(S(=O)(=O)N2CCCCN3[C@@H](CO)[C@@H](c4ccc(C#CCC(C)C)cc4)[C@@H]3C2)cc1 | 34.4% |
| C[C@@H]1CN([C@@H](C)CO)C(=O)c2cc(NC(=O)Nc3ccc4c(c3)OCO4)ccc2O[C@@H](C)CCCCO[C@H]1CN(C)C(=O)Nc1ccc(C(F)(F)F)cc1 | 105% (active) |
| CCCNC(=O)[C@H]1[C@H](CO)[C@H]2Cn3c(ccc(C4=CCCC4)c3=O)[C@H]2N1C(=O)CC1CC1 | -12.5% |
| C[C@@H](O)C#Cc1ccc([C@H]2[C@@H](CO)N3CCCCN(CC4CC4)C[C@@H]23)cc1 | 29.6% |
| COc1ccc(S(=O)(=O)N[C@H]2C=C[C@@H](CC(=O)O)O[C@@H]2CO)cc1 | 8.59% |

— PubChem BioAssay AID624255 (Broad Institute, 2012)
